Test results from PubChem BioAssay AID1159580 (chemical genetic matrix, 2015).
“And” between values parts separate entries of the source, which are not always exact repeats. Identical values can stand only once. Among all 5,500 compounds or so, about 2,000 (36%) were called active. Another 18% or so got no clear call; they are omitted. Rule as the data show it: active = normalized growth mostly below about 0.91 (no sharp cut-off); inconclusive = no clear call, values can overlap the other calls; inactive = mostly above about 0.92. This is one part of the list.

Test: chemical genetic growth profiling, strain panel (AID 1159580);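 also: tested at 20 µM; growth read once vehicle control cultures reached saturation at 30 °C; 1 = growth at the plate median or of vehicle wells; lower values mean less growth of the strain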
Details: S. cerevisiae deletion strains, growth OD

Measured: normalized growth

CC(=O)Oc1c(C)c(C)c2c(c1C)CCC(C)(CCCC(C)CCCC(C)CCCC(C)C)O2 (stereo unspecified)
inactive: locus YAL021C, strain ccr4, hits give low values 1 | locus YAL026C, strain drs2, hits give low values 0.982 | locus YAL030W, strain snc1, hits give low values 0.976 | locus YBL061C, strain skt5, hits give low values 0.995 | locus YBR009C, strain hhf1, hits give low values 0.957 | locus YBR021W, strain FUR4, hits give low values 1.03 | locus YBR023C, strain chs3, hits give low values 0.99 | locus YBR171W, strain sec66, hits give low values 1 | locus YBR229C, strain ROT2, hits give low values 1.02 | locus YBR231C, strain swc5, hits give low values 0.995 | locus YBR279W, strain paf1, hits give low values 0.985 | locus YCL011C, strain gbp2, hits give low values 0.975 | locus YCL016C, strain dcc1, hits give low values 0.985 | locus YCL029C, strain bik1, hits give low values 0.995 | locus YCL061C, strain MRC1, hits give low values 0.998 | locus YCL069W, strain vba3, hits give low values 0.982 | locus YCR088W, strain abp1, hits give low values 0.978 | locus YDL005C, strain med2, hits give low values 0.979 | locus YDL035C, strain GPR1, hits give low values 1.01 | locus YDL040C, strain nat1, hits give low values 0.98 | locus YDL074C, strain BRE1, hits give low values 1 | locus YDL101C, strain DUN1, hits give low values 1.03 | locus YDL134C, strain PPH21, hits give low values 1.02 | locus YDL185W, strain tfp1, hits give low values 0.983 | locus YDL192W, strain arf1, hits give low values 1.01 | locus YDR001C, strain nth1, hits give low values 0.98 | locus YDR069C, strain doa4, hits give low values 0.983 | locus YDR101C, strain arx1, hits give low values 0.983 | locus YDR137W, strain rgp1, hits give low values 0.961 | locus YDR150W, strain NUM1, hits give low values 1.02 | locus YDR159W, strain sac3, hits give low values 0.968 | locus YDR162C, strain NBP2, hits give low values 1.03 | locus YDR195W, strain ref2 0.946 | locus YDR297W, strain sur2, hits give low values 0.987 | locus YDR318W, strain mcm21, hits give low values 1.01 | locus YDR334W, strain swr1, hits give low values 0.988 | locus YDR335W, strain msn5, hits give low values 0.993 | locus YDR388W, hits give low values 0.992 | locus YDR392W, strain spt3, hits give low values 1.03 | locus YDR502C, strain sam2, hits give low values 0.991 | locus YEL003W, strain gim4, hits give low values 0.983 | locus YEL037C, strain rad23, hits give low values 0.985 | locus YEL061C, strain CIN8 (second series), hits give low values 0.975 | locus YEL061C, strain CIN8, hits give low values 1.01 | locus YER015W, strain faa2, hits give low values 0.984 | locus YER016W, strain bim1, hits give low values 0.992 | locus YER110C, hits give low values 0.99 | locus YER111C, strain swi4, hits give low values 0.985 | locus YER155C, strain BEM2 (second series), hits give low values 1.01 | locus YER155C, strain BEM2, hits give low values 1.01 | locus YER167W, strain BCK2, hits give low values 1.02 | locus YFR010W, strain ubp6, hits give low values 0.981 | locus YGL078C, strain dbp3, hits give low values 0.993 | locus YGL086W, strain mad1, hits give low values 0.991 | locus YGL167C, strain pmr1, hits give low values 0.971 | locus YGL173C, strain kem1, hits give low values 0.99 | locus YGL227W, strain vid30, hits give low values 0.974 | locus YGL240W, strain doc1, hits give low values 1 | locus YGL248W, strain PDE1, hits give low values 1.03 | locus YGL253W, strain hxk2, hits give low values 0.977 | locus YGR078C, strain PAC10, hits give low values 1.03 | locus YGR135W, strain pre9, hits give low values 1.01 | locus YGR229C, strain SMI1, hits give low values 1.01 | locus YGR252W, strain gcn5, hits give low values 0.978 | locus YHR013C, strain ard1, hits give low values 0.949 | locus YHR027C, strain rpn1, hits give low values 0.989 | locus YHR030C, strain SLT2, hits give low values 1.02 and 1 | locus YHR079C, strain IRE1 (second series), hits give low values 1 | locus YHR079C, strain IRE1, hits give low values 0.964 | locus YHR094C, strain hxt1, hits give low values 0.989 | locus YHR129C, strain ARP1, hits give low values 1.02 | locus YHR142W, strain chs7, hits give low values 0.987 | locus YHR200W, strain rpn10, hits give low values 0.989 | locus YIL066C, strain RNR3, hits give low values 1.03 | locus YIL073C, strain SPO22, hits give low values 0.994 | locus YIL125W, strain kgd1, hits give low values 0.991 | locus YIR030C, strain dcg1, hits give low values 1.01 | locus YJL092W, strain hpr5, hits give low values 0.98 | locus YJL095W, strain BCK1 (second series), hits give low values 0.991 | locus YJL095W, strain BCK1, hits give low values 1.05 and 0.989 | locus YJL115W, strain asf1, hits give low values 1 | locus YJL129C, strain trk1, hits give low values 0.987 | locus YJL134W, strain LCB3, hits give low values 1.02 | locus YJL154C, strain vps35, hits give low values 0.989 | locus YJL164C, strain tpk1, hits give low values 0.995 | locus YJL166W, strain qcr8, hits give low values 0.989 | locus YJL168C, strain set2, hits give low values 1 | locus YJL187C, strain SWE1 (second series), hits give low values 1.02 | locus YJL187C, strain SWE1, hits give low values 0.991 | locus YJR043C, strain POL32, hits give low values 1.03 | locus YJR066W, strain TOR1, hits give low values 0.945 | locus YKL009W, strain mrt4, hits give low values 1.01 | locus YKL068W, hits give low values 1.01 | locus YKL085W, strain MDH1 (second series), hits give low values 0.997 | locus YKL085W, strain MDH1, hits give low values 0.997 | locus YKL160W, strain elf1, hits give low values 1 | locus YKL190W, strain CNB1, hits give low values 1.02 | locus YKR001C, strain vps1, hits give low values 0.999 | locus YKR026C, strain gcn3, hits give low values 0.976 | locus YKR091W, strain srl3, hits give low values 0.977 | locus YLL001W, strain dnm1, hits give low values 0.99 | locus YLL026W, hits give low values 0.98 | locus YLL041C, strain sdh2, hits give low values 0.992 | locus YLR027C, strain aat2, hits give low values 0.99 | locus YLR039C, strain RIC1, hits give low values 1.08 | locus YLR058C, strain SHM2, hits give low values 1.03 | locus YLR102C, strain apc9, hits give low values 0.993 | locus YLR113W, strain HOG1, hits give low values 0.949 | locus YLR221C, strain rsa3, hits give low values 1 | locus YLR258W, strain gsy2, hits give low values 0.97 | locus YLR262C, strain YPT6 (second series), hits give low values 0.989 | locus YLR262C, strain YPT6, hits give low values 1.09 | locus YLR268W, strain sec22, hits give low values 0.984 | locus YLR320W, strain mms22, hits give low values 0.984 | locus YLR330W, strain CHS5, hits give low values 1.02 | locus YLR342W, strain FKS1 (second series), hits give low values 1.04 | locus YLR342W, strain FKS1, hits give low values 0.979 | locus YLR357W, strain rsc2, hits give low values 1.01 | locus YLR370C, strain arc18, hits give low values 1 | locus YLR371W, strain rom2, hits give low values 0.981 | locus YLR384C, strain iki3, hits give low values 0.991 | locus YLR418C, strain cdc73, hits give low values 1.01 | locus YML016C, strain PPZ1, hits give low values 1.02 | locus YML032C, strain rad52, hits give low values 1.01 | locus YML120C, strain ndi1, hits give low values 1.01 | locus YML124C, strain tub3, hits give low values 0.991 | locus YMR058W, strain fet3, hits give low values 1.01 | locus YMR078C, strain ctf18, hits give low values 1 | locus YMR125W, strain sto1, hits give low values 1 | locus YMR129W, hits give low values 0.975 | locus YMR205C, strain PFK2, hits give low values 0.96 | locus YMR223W, strain ubp8, hits give low values 1.01 | locus YMR231W, strain pep5, hits give low values 0.976 | locus YMR307W, strain GAS1, hits give low values 1.07 | locus YNL067W, strain RPL9B, hits give low values 1.03 | locus YNL071W, strain lat1, hits give low values 1 | locus YNL183C, strain NPR1, hits give low values 0.949 | locus YNL209W, strain ssb2, hits give low values 0.986 | locus YNL233W, strain BNI4, hits give low values 1.01 | locus YNL248C, strain rpa49, hits give low values 1.05 | locus YNL250W, strain rad50, hits give low values 1 | locus YNL271C, strain bni1, hits give low values 0.995 | locus YNL298W, strain CLA4, hits give low values 0.995 | locus YNL307C, strain MCK1, hits give low values 0.987 | locus YNL322C, strain KRE1 (second series), hits give low values 0.99 | locus YNL322C, strain KRE1, hits give low values 1.02 | locus YNR049C, strain mso1, hits give low values 0.986 | locus YNR052C, strain pop2, hits give low values 0.984 | locus YOL012C, strain htz1 0.81 | locus YOL147C, strain pex11, hits give low values 0.991 | locus YOR001W, strain rrp6, hits give low values 1.01 | locus YOR061W, strain CKA2, hits give low values 1.03 | locus YOR069W, strain VPS5, hits give low values 1.01 | locus YOR070C, strain gyp1, hits give low values 0.988 | locus YOR080W, strain dia2, hits give low values 0.992 | locus YOR083W, strain WHI5, hits give low values 1.01 | locus YOR106W, strain vam3, hits give low values 0.977 | locus YOR136W, strain idh2, hits give low values 0.98 | locus YOR144C, strain elg1, hits give low values 0.986 | locus YOR184W, strain ser1, hits give low values 0.99 | locus YOR231W, strain MKK1, hits give low values 0.978 | locus YOR265W, strain rbl2, hits give low values 0.988 | locus YOR270C, strain vph1, hits give low values 0.976 | locus YOR290C, strain snf2, hits give low values 1.01 | locus YOR316C, strain cot1, hits give low values 0.997 | locus YPL051W, strain arl3, hits give low values 1.01 | locus YPL078C, strain atp4, hits give low values 0.995 | locus YPL106C, strain sse1, hits give low values 1.05 | locus YPL240C, strain hsp82, hits give low values 0.995 | locus YPL241C, strain CIN2, hits give low values 1.02 | locus YPL256C, strain CLN2, hits give low values 1.05 | locus YPR119W, strain clb2, hits give low values 0.995 | locus YPR141C, strain kar3, hits give low values 1 | locus YPR163C, strain tif3, hits give low values 0.991 | locus YPR167C, strain met16, hits give low values 0.995 | strain wtn01, hits give low values 0.977
